Records with an inconclusive call do not appear. The source made the active and inactive calls. Calls come from the whole dose curve; as a rule, active = well fitted inhibition curve with a large enough effect; inconclusive = small, poorly fitted or top-dose-only effect; inactive = no such curve, though single readings can be large or run the other way.
These compounds were tested against Tumor susceptibility gene 101 protein (Homo sapiens) (UniProt Q99816) (assay: qHTS Assay for Iinhibitors of HIV-1 Budding by Blocking the Interaction of PTAP/TSG101: Hit Validation in TR assay). Settings: Tsg101 binding domain + Texas Red-labeled PTAP peptide, fluorescence polarization, 20 min; series mostly up to 57.5 µM; activity change, negative = inhibition: at the top concentration.
Outline: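 Texas Red-PTAP peptide (50 nM) binding to Tsg101 binding domain (10 uM), both final, in pH 7.5 HEPES buffer, read as polarization after 20 min at room temperature; compounds pinned before peptide addition.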
% is set by controls: 0 for no effect and ±100 for the full control effect; potency is the fitted concentration of half-maximal effect.

Tumor susceptibility gene 101 protein (Homo sapiens), sequence (Q99816 whole entry, looked up, the tested form may be a part): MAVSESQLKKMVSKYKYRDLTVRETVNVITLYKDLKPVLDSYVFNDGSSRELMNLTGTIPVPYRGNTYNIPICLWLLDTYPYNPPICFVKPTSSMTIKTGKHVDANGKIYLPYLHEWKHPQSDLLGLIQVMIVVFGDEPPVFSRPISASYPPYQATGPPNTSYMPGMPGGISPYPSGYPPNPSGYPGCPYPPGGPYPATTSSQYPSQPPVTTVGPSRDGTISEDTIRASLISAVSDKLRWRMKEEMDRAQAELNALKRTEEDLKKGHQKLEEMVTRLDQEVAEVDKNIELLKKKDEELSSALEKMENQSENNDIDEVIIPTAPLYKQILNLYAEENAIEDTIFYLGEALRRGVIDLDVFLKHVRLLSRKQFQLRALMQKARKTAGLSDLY

Row | Compound | activity change, negative = inhibition | Potency
1 | CCN1CCN(Cc2ccc(NC(=O)Nc3ccccc3OC)cc2)CC1 | -9.87% (inactive) | 
2 | Nc1ccc2c(c1)C/C(=C/c1ccco1)C2=O | -14.1% (inactive) | 
3 | CC1C2C(c3ccccc3)N(C)C(=O)N(C)C2N(C)C(=O)N1C (centres undefined) | -10.7% (inactive) | 
4 | COc1ccc(OC)c(/C=C(\C#N)c2nc3ccccc3c(=O)[nH]2)c1 | 27.1% (inactive) | 
5 | O=C1c2ccccc2C(=O)c2c1ccc(O)c2O | -3.33% (inactive) | 
6 | Cc1c(C(=O)N(C)c2cccc(C(F)(F)F)c2)sc2nc3n(c(=O)c12)CCCCC3 | -10.5% (inactive) | 
7 | CCC/C(C#Cc1ccc(N(C)C)cc1)=C1/c2ccccc2C(=O)N1c1ccccc1 | 19.8% (inactive) | 
8 | N=C1/C(=C/c2coc3ccccc3c2=O)C(=O)N=C2SC(c3ccco3)=NN12 | -1.87% (inactive) | 
9 | COc1ccccc1NC(=O)/C(C#N)=C/c1cc([N+](=O)[O-])ccc1N1CCCC1 | -11.4% (inactive) | 
10 | O=C(CN1C(=O)c2ccccc2S1(=O)=O)Nc1ncc(Cl)cc1Cl | 24.7% (inactive) | 
11 | CCCCC(=O)NC1=NC(=O)C(C)(C)S1 | 15.5% (inactive) | 
12 | Nc1ccc(-c2c3ccc(=O)cc-3oc3cc(O)ccc23)c(C(=O)O)c1 | -14.5% (inactive) | 
13 | Cc1n[nH]c(C)c1N1C(=O)c2cccc3c(N4CCCCCC4)ccc(c23)C1=O | 5.79% (inactive) | 
14 | COc1ccc2nc3ccccc3[n+]([O-])c2c1 | -10.9% (inactive) | 
15 | CC1CC=C2C(C#N)=C(N)C(C#N)(C#N)C(c3cccs3)C2C1 (centres undefined) | 4.26% (inactive) | 
16 | NC(=O)c1ccccc1NCC(=O)c1ccc(F)cc1 | -2.66% (inactive) | 
17 | O=C1NC(=S)/C(=C\c2ccc(-c3ccccc3Cl)o2)S1 | 2.19% (inactive) | 
18 | CC(=O)n1c(C=Nc2ccc(Cl)cc2)c(O)c2ccccc21 | -21.5% (inactive) | 
19 | O=C1c2cccc3c(O)ccc(c23)C(=O)N1Cc1ccccc1 | 0.844% (inactive) | 
20 | CCn1cc(C=C2C(=O)c3ccccc3C2=O)c2ccccc21 | -10.3% (inactive) | 

Row | Compound | activity change, negative = inhibition | Potency
21 | CCNc1cccc2c1C(=O)N(C)C2=O | 101% (inactive) | 
22 | O=c1oc2ccccc2cc1-c1nc(-c2cccs2)cs1 | -12.5% (inactive) | 
23 | CCN(CC)c1nc2ccccc2nc1C(C#N)C(=O)NCCc1ccccc1 (centres undefined) | 50.5% (inactive) | 
24 | CCc1ccc(/C=C2/C(=O)N(C)C(=S)N2CC(=O)OC)s1 | -11.4% (inactive) | 
25 | C=CCOc1ccc(C2OC34CCCCC3C(C#N)(C#N)C2(C#N)C(=N)O4)cc1 (centres undefined) | -21.9% (inactive) | 
26 | CC1CCN(c2ccc3c(c2)S(=O)(=O)c2cccc(C(=O)NCc4cccc(F)c4)c2C3=O)CC1 | -8.5% (inactive) | 
27 | OC(CN1CCN(c2ccccn2)CC1)Cn1c2ccccc2c2ccccc21 (centres undefined) | -12.6% (inactive) | 
28 | CN1CCCc2cc3c(C(F)(F)F)cc(=O)oc3nc21 | 4.6% (inactive) | 
29 | O=C(Nc1ccccc1F)C(=Cc1sc(N2CCOCC2)nc1-c1ccccc1)C(=O)Nc1ccccc1F | 0.0258% (inactive) | 
30 | CCCCn1c(SCC(=O)c2cc(OC)ccc2OC)nc2cc(S(N)(=O)=O)ccc21 | -3.13% (inactive) | 
31 | O=[N+]([O-])c1ccc(-c2cn3nc(-c4ccccc4)c(-c4ccccc4)nc3n2)cc1 | 0.23% (inactive) | 
32 | Cc1ccccc1N1C(=O)c2cccc3c(N(C)CCO)ccc(c23)C1=O |  | 32.6 µM (active)
33 | S=C(NCc1ccccc1)Nc1cccc(Cl)c1 | -0.728% (inactive) | 
34 | O=c1[nH]c2c(s1)C=Nc1ccccc1N2 | -16.5% (inactive) | 
35 | Oc1ccc2nnc3c(Br)cnn3c2c1 | -3.06% (inactive) | 
36 | CCCCCCc1cc2cc(C(=O)NC)c(=N)oc2cc1O | -3.42% (inactive) | 
37 | COc1ccc2ccccc2c1C(O)c1nccn1C (centres undefined) | -39.1% (inactive) | 
38 | O=C(C1=NN(c2ccccc2)C2C(=O)N(c3ccccc3Cl)C(=O)C12)c1ccccc1 (centres undefined) | 19.6% (inactive) | 
39 | CCN(CC)c1ccc(/C=c2\sc3nc4ccccc4n3c2=O)c(O)c1 | -27% (inactive) | 

Source: PubChem BioAssay AID651599 (National Center for Advancing Translational Sciences (NCATS), 2012)
